Compounds with a hit are over-represented: about 27% of the library has one in this group of screens.
Cav32 inh – inhibitors of human Cav3.2 T-type calcium channel; Cav3.2-expressing cells, Fluo-4 calcium fluorescence FDSS; hits give low values; B-score at 10 µM; O95180; AID 449739; actives 4% (n = 100,000);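 active means single-dose well whose peak fluorescence ratio is a statistical outlier from its plate by either plate-standardised score or position-corrected B-score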
CYP2C9 activ – CYP2C9 (human) activation | P11712 | recombinant CYP2C9, luciferin-H conversion, luminescence; hits give high values; factor 1 = untreated enzyme, 0 = blocked | activation factor at 5 µM | actives 1.4% (n = 96,000);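 active means activation factor of 2 or more for CYP2C9 at a 5 µM dose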;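 further: 0 = sulfaphenazole-blocked wells and 1 = vehicle-only wells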
CYP2C9 inhib – human CYP2C9 inhibition; P11712; inhibition, % at 5 µM; actives 20% (n = 96,000); CYP2C9 Supersomes, luciferin-H conversion, luminescence;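 active means blocking of liver enzyme CYP2C9 beyond about 50% at 5 µM, limit read from the data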
CYP2C19 activ – cytochrome P450 2C19 (human) activation | 96,000 tested, under 10 active | recombinant CYP2C19, luciferin-H EGE luminescence; hits give high values; 0 = fully inhibited enzyme, 1 = untreated enzyme | P33261 | activation factor at 5 µM;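 active means activation factor of at least 2 at 5 µM in the primary screen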;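 further: 0 = wells with 2.5 mM tranylcypromine and 1 = vehicle-only wells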
Target sequence (P33261 whole entry, looked up): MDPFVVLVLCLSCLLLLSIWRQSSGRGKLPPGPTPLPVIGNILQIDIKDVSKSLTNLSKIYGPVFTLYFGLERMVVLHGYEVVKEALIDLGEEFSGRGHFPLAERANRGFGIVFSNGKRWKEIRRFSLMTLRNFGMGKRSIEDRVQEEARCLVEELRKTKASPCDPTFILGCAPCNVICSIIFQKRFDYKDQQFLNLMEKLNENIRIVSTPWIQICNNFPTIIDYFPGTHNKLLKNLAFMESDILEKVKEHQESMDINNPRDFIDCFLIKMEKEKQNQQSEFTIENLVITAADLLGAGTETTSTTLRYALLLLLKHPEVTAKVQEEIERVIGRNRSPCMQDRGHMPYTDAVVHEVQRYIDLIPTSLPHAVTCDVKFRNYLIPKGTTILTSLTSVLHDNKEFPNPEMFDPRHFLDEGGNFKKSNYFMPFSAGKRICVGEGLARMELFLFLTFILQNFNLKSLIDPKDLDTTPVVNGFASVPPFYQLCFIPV
CYP2C19 inhib – human CYP2C19 inhibition; P33261; CYP2C19 Supersomes, luciferin-H EGE luminescence, 30 min; inhibition, % at 5 µM; actives 21% (n = 96,000); AID 778;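 active means CYP2C19 inhibition above a set limit at 5 µM in the primary screen, cut at about 50% in these data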;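 further: plate controls were negative control wells for no effect and 2.5 mM tranylcypromine positive control for full effect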
The depositor's hits bear a star; / = no result given.

SMILES	Cav32 inh	CYP2C9 activ	CYP2C9 inhib	CYP2C19 activ	CYP2C19 inhib
COc1cccc(-c2nnc(SCc3nc4ccccc4s3)n2C)c1	0.052	0.7	29	0.2	81*
CCOC(=O)C(C)Sc1nnc(Cc2cc(=O)[nH]c(=O)[nH]2)n1-c1ccc(Cl)cc1 (stereo not drawn)	0.99	/	/	/	/
O=[N+]([O-])c1ccc(Cl)c(/C=N/N2CCN(Cc3ccccc3Cl)CC2)c1	-1.7	2.1*	-108	0.8	19
COc1ccccc1NC(=O)CN(Cc1ccccc1)S(C)(=O)=O	-0.14	/	/	/	/
c1ccc2sc(Cc3nnc4n3CCCCC4)nc2c1	0.23	1.1	-10	0.8	16
Cc1cccc(/C=N/NC(=O)C(C)Nc2cccc3ccccc23)n1 (stereo not drawn)	0.021	0.9	8	0.3	71*
C/C(NC1CCCCC1)=C(/C#N)C(=O)NCCN1CCOCC1	0.13	0.9	8	0.9	7
O=C(c1ccc2c(c1)N(Cc1ccccc1)C(=O)c1ccccc1S2)N1CCCC1	-2.5	0.5	49	0.4	63*
CCn1c(C)cc2c(c1=O)C(c1ccncc1)C(C#N)=C(N)O2 (stereo not drawn)	0.21	0.6	43	0.7	31
NS(=O)(=O)c1cc2c(cc1Cl)NC(C1C[C@H]3C=C[C@@H]1C3)NS2(=O)=O (stereo partly drawn)	-0.46	/	/	/	/
COc1ccc2nc(SCC(=O)N(C)C3CCCCC3)c(C#N)cc2c1	-3.7	1	0	0.6	37
O=C(CSc1nnc(-c2ccccn2)n1Cc1ccccc1)N1CCCC1	0.022	0.8	25	0.9	13
CC(C)OC(=O)CSc1nnc(-c2cccnc2)n1N	/	1.1	-8	1.1	-6
CCOC(=O)N1CCN(c2ncnc3c2oc2nc(C(C)C)c4c(c23)CCC4)CC1	-1.2	0.4	65*	0.1	86*
c1cc2ccc3ccc(CN4CCOCC4)c4ccc(c1)c2c34	0.63	1.5	-48	0.3	74*
Cn1c(=O)n(C)c2cc(NC(=O)CCl)ccc21	0.62	0.7	35	0.9	6
COc1ccc(-c2noc(-c3ccccc3C(=O)Nc3cccc(OC)c3)n2)cc1	-0.64	0.7	29	0.9	11
COc1ccc(N(CC(=O)NN=C2CCCCCCC2)S(=O)(=O)c2ccccc2)cc1	0.1	0.6	43	0.7	32
CC(C)CCNC(=O)c1ccc2c(c1)N(Cc1ccccc1)C(=O)CS2=O (stereo not drawn)	-1.1	0.5	50*	0.9	13
O=C(Nc1nc2c(s1)CCCC2=O)c1cnccn1	-2.1	0.8	17	0.5	48
COc1cc(NC(=O)c2cc3nc(-c4ccccc4)cc(-c4ccccc4)n3n2)cc(OC)c1OC	0.48	0.4	64*	0.7	33
S=C1COC(c2ccccc2)N1c1ccccc1 (stereo not drawn)	0.23	/	/	/	/
N=C1C(c2ccc(Br)cc2)=C(O)C2CCc3ccccc3N12 (stereo not drawn)	0.77	0.7	27	0.5	50*
CC(C)(C)c1ccc(S(=O)(=O)NCCc2ccncc2)cc1	0.2	0.1	92*	0	100*
CN(C)S(=O)(=O)c1cccc(C(=O)Nc2cc(Cl)cc(Cl)c2)c1	-0.68	0	98*	0.7	32
SMILES	Cav32 inh	CYP2C9 activ	CYP2C9 inhib	CYP2C19 activ	CYP2C19 inhib
Cc1ccc(-n2c3c(c(=O)[nH]c2=S)C(C(F)(F)F)(C(F)(F)F)NC(=O)N3)cc1	0.22	0.5	54*	1.1	-6
O=C(NCCc1ccc(F)cc1)c1cccs1	0.92	/	/	/	/
COc1cc(Cl)c(C)cc1NC(=O)CSC	1.1	0.9	15	0.5	52*
O=[N+]([O-])c1cc(Cl)ccc1NCCNc1ncc(C(F)(F)F)cc1Cl	0.33	0.7	33	0.1	88*
Cc1ccc(C2=[N+]([O-])C(C)N(O)C2(C)C)o1 (stereo not drawn)	1.4	1	3	0.9	8
COc1ccc(N2CCN(CC(=O)Nc3nnc(-c4ccccc4)s3)CC2)cc1	0.9	/	/	/	/
Cc1ccc(-c2nnn(CC(=O)N3c4ccccc4CCc4ccccc43)n2)cc1	-0.9	/	/	/	/
CCOC(=O)CC(C#N)c1c[nH]c2ccccc12 (stereo not drawn)	-0.0005	1.5	-51	0.3	70*
COc1ccc(C(=O)CN(C(=O)c2ccc(Cl)cc2)N2C(=O)C3CCCCC3C2=O)cc1 (stereo not drawn)	-1.9	0.7	34	0.7	29
O=C(NCCc1c[nH]c2ccccc12)C(F)(F)C(F)F	0.17	0.7	27	0.3	72*
COCCOC(=O)c1[nH]c2c(c1C)C(=O)CC(c1ccco1)C2 (stereo not drawn)	-2.3	0.3	72*	0.5	47
C[C@H](N)c1nnc(SCc2c(Cl)cccc2Cl)o1	0.38	0.4	58*	0	99*
CN(CC(=O)NCCC1=CCCCC1)S(=O)(=O)c1ccc2c(c1)CCC(=O)N2	0.2	0.7	32	1	4
O=C(c1ccccc1C(=O)N1CCN(c2ccccc2F)CC1)N1CCN(c2ccccc2F)CC1	-3.9*	0.1	89*	0.3	70*
Cc1ccc(NC(=O)CCc2ccc(S(=O)(=O)N3CCOCC3)cc2)c(C)c1	1.1	0.3	65*	0.5	51*
Cc1ccc(S(=O)(=O)N/N=C/c2ccc(OCC(=O)Nc3ccccc3Cl)cc2)cc1	/	0.2	84*	0.7	30
CCOCCCNC(=O)COc1ccc(OC)cc1	/	0.9	8	0.6	38
O=[N+]([O-])c1cc(C(F)(F)F)ccc1NCCNC(=S)Nc1ccc(Cl)cc1	0.044	0.3	68*	0.6	35
CCN(CC)c1ccc(C2C(C(=O)OC(C)C)C(=O)CC(C)(O)C2C(=O)OC(C)C)cc1 (stereo not drawn)	-5.7*	0.9	6	0.8	21
COc1ccc2nc(NC(=O)Cc3ccc(OC)c(S(=O)(=O)N4CCOCC4)c3)sc2c1	-1.4	0.6	38	0.5	55*
CC(C)OC(=O)C1C2C=CC3(CN(Cc4cccs4)C(=O)C13)O2 (stereo not drawn)	-0.31	0.9	8	0.8	25
Cc1nn(-c2ccccc2)c(C)c1C(=O)OCC(=O)N1CCN(S(=O)(=O)c2ccccc2)CC1	0.87	0.8	17	0.7	33
Nc1nonc1-c1noc(CCCCCN2C(=O)c3ccccc3C2=O)n1	-1.2	0.9	13	0.9	6
Cc1cc(NC(=O)CSc2nc3cc4c(cc3c(=O)n2CCc2ccccc2)OCO4)no1	-1	0.5	46	0.4	59*
O=C1CCn2nc(-c3ccc(Cl)cc3)cc2N1	0.083	0.9	8	1	-5
SMILES	Cav32 inh	CYP2C9 activ	CYP2C9 inhib	CYP2C19 activ	CYP2C19 inhib
NS(=O)(=O)c1ccc(CCNC(=O)c2ccccc2F)cc1	-0.17	1	4	0.8	17
O=C(CSc1nnnn1C1CCCC1)Nc1ccc(F)cc1	0.56	0.9	10	0.7	31
CCOc1ccc2nc(SCC(=O)N(C)C3CCS(=O)(=O)C3)[nH]c2c1 (stereo not drawn)	0.77	1.1	-8	1.1	-11
Cc1ccc(S(=O)(=O)Nc2ccc(-c3nc4cc(NS(=O)(=O)c5ccc(C)cc5)ccc4o3)cc2)cc1	-0.3	0	97*	0.2	81*
COc1ccc(S(=O)(=O)Nc2cc(C)on2)cc1OC	-1.5	/	/	/	/
Cc1ccc2nsnc2c1N(S(C)(=O)=O)S(C)(=O)=O	/	0.8	21	0.4	63*
O=C(COc1ccccc1Cl)Nc1ccc(Cl)cn1	-0.75	1	-3	0.9	10
